A selection: hits, their analogues and other compounds. The true share with any hit is near 1.2%.
gsp antag = qHTS for Antagonists of gsp, the Etiologic Mutation Responsible for Fibrous Dysplasia/McCune-Albright Syndrome: qHTS; Potency, µM (top dose mostly 76.9 µM), for the others: at the top dose activity change, negative = inhibition, most hits filed as inhibitors; 0.4% of 340,000 active; gsp-mutant cells, cAMP HTRF, 30 min; calls by dose curve; cell line not stated here;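 note: intracellular cAMP measured with PDE inhibitor Ro 20-1724 present during compound exposure; potency is the fitted concentration of half-maximal effect; % is set by controls: 0 for no effect and ±100 for the full control effect; nearly all actives have a fitted effect of over 65% in size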
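Cells in G418 medium, seeded 16-24 h, 37C; buffer exchange to DPBS + 1 mM CaCl2, 0.5 mM MgCl2, 0.05% BSA; cpds in DMSO + […] (300 uM stock), 30 min 37C; HTRF cAMP detection.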
gsp ag = qHTS for Agonist of gsp, the Etiologic Mutation Responsible for Fibrous Dysplasia/McCune-Albright Syndrome: qHTS; 0.13% of 340,000 active; gsp mutant cells, cAMP HTRF, 30 min; Potency, µM (top dose mostly 76.9 µM), for inactives: at the top dose activation (cAMP increase), hits mostly activators; active = well fitted activation curve with a large enough effect; inconclusive = small, poorly fitted or top-dose-only effect, or another doubt; inactive = no such curve, though single readings can be large or run the other way; cell line not stated here;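 note: phosphodiesterase inhibitor Ro 20-1724 added with compounds to block cAMP breakdown; potency is the fitted concentration of half-maximal effect; nearly all actives have a fitted effect of over 60% in size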
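Cells in DMEM/10% FBS with G418 were pretreated with compounds in DMSO plus […] (300 uM stock) for 30 min at 37C. cAMP was measured by HTRF (cAMP-d2 plus anti-cAMP antibody-K) after 30 min at room temperature.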
Akt phos inh = HTS Assay for Inhibitors of Akt Phophorylation: Primary Screen | Neuro2A IGF-stimulated pAkt S473 HTRF, 20 min; stronger effect = lower value | activity change, % for hits at 50 µM | 0.32% of 360,000 active | AID 651550, 2012; in the data active = activity change below about -80%; inconclusive = mostly about -51% to -80%; note: % is set by controls: 0 for no effect and ±100 for the full control effect
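Single-point screen (50 µM final compound) in Neuro2A cells stimulated 20 min with 6 nM IGF at 37 deg C. After lysis, Ser473-phosphorylated Akt read by HTRF (ex 330 nm, em 615/665 nm) as the 665/615 ratio.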
RXFP1 ag = qHTS Assay for Agonists of the Relaxin Receptor RXFP1 | Relaxin receptor 1 (Homo sapiens), Q9HBX9 | HEK293T-RXFP1 cAMP TR-FRET, 30 min; response scale: percent of porcine relaxin response, buffer zero | Potency, µM (titrated, usually from 57.5 µM), inactives show at the top dose activation, most hits filed as activators | 0.3% of 370,000 active | AID 2676, 2010; active = well fitted activation curve with a large enough effect; inconclusive = small, poorly fitted or top-dose-only effect; note: potency is the fitted concentration of half-maximal effect; % is set by controls: 0 for no effect and ±100 for the full control effect; nearly all actives have a fitted effect of over 60% in size
Target sequence (Q9HBX9 whole entry, looked up): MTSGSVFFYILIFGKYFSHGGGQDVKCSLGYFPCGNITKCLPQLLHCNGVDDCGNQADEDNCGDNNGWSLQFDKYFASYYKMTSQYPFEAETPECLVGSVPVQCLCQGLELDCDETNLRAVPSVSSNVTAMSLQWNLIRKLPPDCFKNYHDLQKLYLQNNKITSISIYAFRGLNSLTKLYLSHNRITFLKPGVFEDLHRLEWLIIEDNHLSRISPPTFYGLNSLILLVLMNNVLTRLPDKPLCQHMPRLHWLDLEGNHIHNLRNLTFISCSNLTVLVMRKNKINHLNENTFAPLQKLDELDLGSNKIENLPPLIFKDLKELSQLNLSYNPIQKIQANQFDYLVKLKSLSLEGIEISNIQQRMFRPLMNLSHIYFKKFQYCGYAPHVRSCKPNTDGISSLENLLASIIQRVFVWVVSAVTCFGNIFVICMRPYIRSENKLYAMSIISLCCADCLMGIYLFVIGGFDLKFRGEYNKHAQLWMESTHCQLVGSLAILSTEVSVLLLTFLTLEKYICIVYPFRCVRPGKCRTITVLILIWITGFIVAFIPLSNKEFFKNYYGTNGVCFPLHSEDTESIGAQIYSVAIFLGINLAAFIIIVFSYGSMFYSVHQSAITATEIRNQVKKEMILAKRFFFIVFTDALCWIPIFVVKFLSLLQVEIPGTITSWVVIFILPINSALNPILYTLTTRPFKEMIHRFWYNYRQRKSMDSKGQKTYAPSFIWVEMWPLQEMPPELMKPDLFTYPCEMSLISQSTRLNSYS
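HEK293 cells stably expressing RXFP1, treated 30 min at 37C with compounds plus PDE4 inhibitor Ro 20174; cAMP measured by HTRF TR-FRET. Normalized to buffer and 29 nM porcine relaxin; EC50 by Hill fit.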
RXFP1 antagonist = qHTS Assay for Antagonists of the Relaxin Receptor RXFP1; Relaxin receptor 1 (Homo sapiens), Q9HBX9; HEK293-RXFP1, relaxin-stimulated cAMP HTRF, 30 min; stronger effect = lower value; activity change, negative = inhibition, % at 57.5 µM; 0.59% of 350,000 active; AID 1259400, 2018;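 active = activity change of -60% or lower, but not beyond a set lower limit; inconclusive = change between -60% and -40%, or beyond the set limit; inactive = change above -40%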; note: % is set by controls: 0 for no effect and ±100 for the full control effect
* marks the source's active call; other numbers are inactive results; i = inactive; u = inconclusive; x = not tested or not shown; ! = not active in a repeat; [ ] = dose if it differs, or a comment.

SMILES | gsp antag | gsp ag | Akt phos inh | RXFP1 ag | RXFP1 antagonist
CCN(CC)c1ccc(NC(=O)c2c(C)nn(-c3ccc(F)cc3)c2-n2cccc2)c(C)c1 | x | x | x | 1% | x
Cc1ccc(-c2cc(C(=O)NCc3cnn(C)c3)c3cc(Br)ccc3n2)cc1 | u | 8%[15.4 µM] | i | 22µM*! | -2
CCc1ccc(NC(=O)CSc2c(C)cnc3c2c(=O)n(C)c(=O)n3C)cc1 | x | x | x | -1% | 1
COc1ccc2nc(Nc3nc(C)c(C(C)=O)s3)sc2c1 | -26% | 9% | i | 6% | -70*
CCOc1ccccc1NC(=O)N1CC(CC)Oc2ccccc21 (configuration not stated) | x | x | x | -1% | -80*
CCOc1ccc(CNC(=O)CN2N=C(c3ccccc3)CCC2=O)cc1OC | x | x | x | 0% | 7
CCCOC(=O)c1ccc(OCC(O)CN2CCN(C(=O)c3ccccc3)CC2)cc1 (configuration not stated) | -1% | -7% | -128%* | 10% | 10
CCN(Cc1ccc2c(c1)OCCO2)C(=O)CSc1nc(C)nc2sc(C)c(C)c12 | 50µM* | -75% | i | 2% | -16
Cc1ccc(C)c(N2CCN(C(=O)C3CCC(CNS(=O)(=O)c4ccc(Br)s4)CC3)CC2)c1 (configuration not stated) | x | x | x | 4% | -5
Cc1ccc(N2CC(NC(=O)/C=C\c3ccc4c(c3)OCO4)CC2=O)cc1C (configuration not stated) | x | x | x | -2% | -15
CCOc1ccc(C(=O)NCCn2cc(SCC(=O)NCCc3ccc(OC)c(OC)c3)c3ccccc32)cc1 | x | x | x | -1% | x
Cc1ccccc1S(=O)(=O)Cc1ccc(C(=O)N2CCN(c3cccc(C)c3C)CC2)o1 | -8% | 11% | -111%* | 2% | -6
CCc1ccc(C(=O)Nc2cccc(-c3nc4cc(C(C)C)ccc4o3)c2)cc1 | x | x | x | 3% | x
NS(=O)(=O)c1ccc(CCNC(=O)C2CCC(Cn3c(=S)[nH]c4ccccc4c3=O)CC2)cc1 (configuration not stated) | -11% | 8% | i | 5% | -69*
Cc1ccc(S(=O)(=O)N(C)CC(=O)Nc2cc(C)ccn2)cc1 | 2% | 1%[15.4 µM] | i | -1% | -83*
CCC1=C(OC(=O)N(CC)CC)N2C(=O)OC(=NCCc3c[nH]c4ccccc34)[C@]2(Cc2ccccc2)[C@H]2C1=CC[C@H]1C(=O)NC(=O)[C@H]12 | 11µM* | -2% | i | -3% | x
O=C(/C=C/c1ccc(Cl)cc1Cl)NCCSCc1ccccc1 | 8% | 1% | i | 1% | -22
O=C(Nc1nc(-c2cccs2)cs1)c1ccc([N+](=O)[O-])o1 | 35µM* | 9% | i | -2% | 3
CC1CCC(C(C)C)C(OC(=O)Cn2c(-c3ccc(Cl)cc3)[n+](C)c3ccccc32)C1 (configuration not stated) | 5% | 39% | i | 0% | u
Cc1nnc(NC(=O)CCCCCN2C(=O)C3C4C=CC(C4)C3C2=O)s1 (configuration not stated) | 50µM* | -119% | i | 2% | x
Cc1ccccc1NC(=O)c1nc(S(C)(=O)=O)ncc1N(Cc1ccco1)Cc1sccc1C | x | x | x | -1% | -16
N#CC1=C(N)OC2=C(C(=O)CC(c3ccco3)C2)C1c1ccc(OCc2c(F)cccc2Cl)cc1 (configuration not stated) | -13% | -1% | -112%* | 1% | -24
Oc1c(C(Nc2cccc(C(F)(F)F)c2)c2ccncc2)ccc2cccnc12 (configuration not stated) | -9% | -5%[15.4 µM] | i | 2% | -61*
Cc1cc(C)cc(NC(=O)c2cc(S(=O)(=O)N3CCCC3)ccc2F)c1 | x | x | x | -2% | -18
CSc1cc(-c2ccc(Cl)cc2)n(Cc2ccccc2)c(=O)c1C#N | 3% | -49% | i | 22µM* | 2
SMILES | gsp antag | gsp ag | Akt phos inh | RXFP1 ag | RXFP1 antagonist
COc1ccc(OC)c(NC(=O)CSc2ncnc3c2cnn3-c2ccccc2Cl)c1 | 2µM* | -19% | i | 2% | -4
CC(=O)N1CC(=O)N=C1SCC(=O)Nc1nc(C)c(-c2ccccc2)s1 | u | -11%[15.4 µM] | i | -2% | -110*
CCCC(=O)Nc1nnc(SCc2cc(=O)c3cc(C)ccc3[nH]2)s1 | x | x | x | 4% | 8
Cc1ccccc1N1CCN(CCc2nnc3n2CCCC3)CC1 | x | x | x | x | 5
Cc1cc(C)nc(NS(=O)(=O)c2ccc(NC(=O)CSc3nc(-c4ccccc4)c(C#N)c(=O)[nH]3)cc2)n1 | 28% | u | i | 18µM* | 19
COc1ccc(C2=C(Nc3ccc(F)cc3)c3ccccc3C2=O)cc1 | 5% | -35% | -137%* | 2% | 2
CC(C)=CCc1c(O)cc2oc3c(CC=C(C)C)c(O)c(O)c(CC=C(C)C)c3c(=O)c2c1O | 32µM* | u | i | -1% | -14
CCN1CCN(C(=O)Cn2ncc3c4ccccc4n(Cc4c(C)cc(C)cc4C)c3c2=O)CC1 | x | x | x | 0% | -36
O=C(c1cc(-c2ccncc2)nc2ccc(Br)cc12)N1CCN(c2ccccn2)CC1 | u | -27% | -114%* | 5% | -10
CCOP(=O)(c1c(F)c(F)c(F)c(F)c1F)C(O)c1ccccc1 (configuration not stated) | -9% | -7% | -116%* | 3% | 1
Oc1c(C(Nc2nccs2)c2ccc(C(F)(F)F)cc2)ccc2cccnc12 (configuration not stated) | 2% | 23%[15.4 µM] | i | 0% | u
CCC(Cn1nnc2ccccc2c1=O)NC(=O)Nc1cc(OC)cc(OC)c1 (configuration not stated) | x | x | x | -3% | x
Cc1ccc(CN2CCN(CC(=O)NCc3ccccc3)CC2)cc1 | 1% | 3% | i | 1% | -99*
Cc1nn(-c2ccccc2)c2sc(C(=O)Nc3cccc(Br)c3)cc12 | x | x | x | 0% | -7
CC(C)S(=O)(=O)c1oc(-c2ccc(F)cc2)nc1S(=O)(=O)c1ccccc1 | x | x | x | 0% | -106*
O=C(O)c1cccc(-n2cccc2C=C2C(=O)c3ccccc3C2=O)c1 | 35µM* | -16%[15.4 µM] | i | 0% | -22
CC1=C(C(=O)Nc2ccccc2)C(c2cccs2)n2nnnc2N1 (configuration not stated) | 0% | 2% | -96%* | 2% | -8
CCOc1ccc(NC(=O)C(C)n2c(=O)cc(C)c3c(C)nn(-c4ccccc4)c32)cc1 (configuration not stated) | x | x | x | 29% | -3
CCc1ccc(-n2c(SCc3c(C)noc3C)nnc2-c2ccncc2)cc1 | -4%[15.4 µM] | 8% | i | 0% | -9
COc1ccccc1CNC(=O)c1ccc(-c2nc(CN3CCc4ccccc43)c(C)o2)cc1 | x | x | x | 3% | x
COc1ccc(C2/C(=C(\O)c3ccc4c(c3)OCCO4)C(=O)C(=O)N2Cc2cccnc2)cc1OC (configuration not stated) | 13% | 24% | i | 19% | 4
